Binding signal data for one sequence are collected here from publication PMC7862700, “An all-to-all approach to the identification of sequence-specific readers for epigenetic DNA modifications on cytosine”.

Assay in all cases: DAPPL (digital affinity profiling via proximity ligation, sequencing); 10 mM Tris-HCl pH 7.5, 50 mM NaCl, 1 mM DTT, 4% glycerol, room temperature, 30 min; GST-TFs on glutathione beads, 16-mer random dsDNA library, 0.1% formaldehyde crosslink after washing; high values mean tight binding
Assay [1] addresses T1, FEV (Homo sapiens, UniProt Q99581 1-238).
T1 sequence: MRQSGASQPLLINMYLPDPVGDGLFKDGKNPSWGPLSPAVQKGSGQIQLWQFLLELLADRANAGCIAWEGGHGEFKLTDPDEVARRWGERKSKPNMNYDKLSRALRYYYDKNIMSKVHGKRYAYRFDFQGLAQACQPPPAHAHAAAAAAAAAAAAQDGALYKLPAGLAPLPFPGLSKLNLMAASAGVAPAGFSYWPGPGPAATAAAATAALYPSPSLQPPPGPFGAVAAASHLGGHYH
To be noted: protein: recombinant; tags: N-terminal GST; dsDNA, one strand shown. In a few lines: (§1)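 Human transcription factors were made in yeast as GST fusions, captured on glutathione beads and barcoded with DNA. With a tag-only sample included, the pool was incubated with 200 nmole of a random double-stranded 16-mer DNA library in Tris/NaCl/DTT/glycerol buffer at room temperature for 30 min, then crosslinked with 0.1% formaldehyde after washing, ligated by proximity, amplified and sequenced. For binding signal, each hexamer's read frequency for a factor is divided by its frequency for the tag-only sample.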

Assay [2] addresses ETV5 (Homo sapiens, UniProt P41161 1-510). The conditions noted are these: protein: recombinant; tags: N-terminal GST; dsDNA, one strand shown. In a few lines:
as §1

Assay [3] concerns the target HSF1 (Homo sapiens, UniProt Q00613 1-529). The conditions noted are these: protein: recombinant; tags: N-terminal GST; chain copies: 3; dsDNA, one strand shown. Put shortly:
as §1

Assay [4] deals with T2, SPIC (Homo sapiens, UniProt Q8N5J4 1-248).
T2 sequence: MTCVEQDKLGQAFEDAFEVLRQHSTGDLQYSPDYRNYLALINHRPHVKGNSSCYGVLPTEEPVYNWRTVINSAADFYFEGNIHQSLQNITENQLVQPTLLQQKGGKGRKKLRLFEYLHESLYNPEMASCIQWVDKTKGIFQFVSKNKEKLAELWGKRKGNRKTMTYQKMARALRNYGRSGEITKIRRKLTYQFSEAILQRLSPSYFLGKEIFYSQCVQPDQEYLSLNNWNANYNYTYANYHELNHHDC
To be noted: protein: recombinant; tags: N-terminal GST; dsDNA, one strand shown. In a few lines: as §1

The target of assay [5] is ELF4 (Homo sapiens, UniProt Q99607 1-663). To be noted: protein: recombinant; tags: N-terminal GST; dsDNA, one strand shown. In a few lines:
as §1

For assay [6], the target named is T3, ELK4 (Homo sapiens, UniProt P28324-2 1-405).
T3 sequence: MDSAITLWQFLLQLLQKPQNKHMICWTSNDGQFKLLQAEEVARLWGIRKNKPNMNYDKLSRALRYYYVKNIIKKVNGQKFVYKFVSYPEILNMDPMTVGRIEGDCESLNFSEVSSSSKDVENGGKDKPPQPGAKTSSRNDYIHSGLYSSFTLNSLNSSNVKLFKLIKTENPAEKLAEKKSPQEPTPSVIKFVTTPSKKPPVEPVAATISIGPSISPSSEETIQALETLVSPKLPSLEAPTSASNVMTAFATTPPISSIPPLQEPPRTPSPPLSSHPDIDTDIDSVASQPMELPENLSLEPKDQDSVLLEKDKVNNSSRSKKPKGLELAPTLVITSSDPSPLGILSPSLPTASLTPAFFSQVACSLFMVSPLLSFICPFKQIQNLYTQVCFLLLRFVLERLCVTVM
To be noted: protein: recombinant; tags: N-terminal GST; dsDNA, one strand shown. Put shortly: as §1

Assay [7] has as its target T4, ETV2 (Homo sapiens, UniProt O00321 1-342).
T4 sequence: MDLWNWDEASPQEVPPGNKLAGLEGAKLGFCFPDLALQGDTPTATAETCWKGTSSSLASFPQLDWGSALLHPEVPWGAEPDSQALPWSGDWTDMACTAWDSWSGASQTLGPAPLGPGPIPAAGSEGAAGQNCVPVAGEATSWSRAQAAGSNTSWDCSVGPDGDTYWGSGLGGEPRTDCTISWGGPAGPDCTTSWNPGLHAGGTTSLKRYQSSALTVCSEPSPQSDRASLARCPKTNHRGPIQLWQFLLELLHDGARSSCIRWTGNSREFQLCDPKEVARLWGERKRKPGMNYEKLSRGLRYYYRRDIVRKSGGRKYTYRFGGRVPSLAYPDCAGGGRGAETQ
The conditions noted are these: protein: recombinant; tags: N-terminal GST; dsDNA, one strand shown. Put shortly:
as §1

For assay [8], the target named is T5, ELF3 (Homo sapiens, UniProt P78545 1-371).
T5 sequence: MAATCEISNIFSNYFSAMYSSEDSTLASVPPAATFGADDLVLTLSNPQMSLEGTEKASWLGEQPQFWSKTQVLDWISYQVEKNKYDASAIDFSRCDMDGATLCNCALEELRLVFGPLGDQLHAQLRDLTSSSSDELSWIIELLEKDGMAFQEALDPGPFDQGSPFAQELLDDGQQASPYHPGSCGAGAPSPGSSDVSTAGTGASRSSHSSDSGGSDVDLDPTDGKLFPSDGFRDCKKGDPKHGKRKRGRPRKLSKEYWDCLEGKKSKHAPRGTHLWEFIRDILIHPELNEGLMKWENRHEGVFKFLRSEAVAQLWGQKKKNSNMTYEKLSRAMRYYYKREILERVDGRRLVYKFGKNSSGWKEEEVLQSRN
The conditions noted are these: protein: recombinant; tags: N-terminal GST; dsDNA, one strand shown. In a few lines:
as §1

The target of assay [9] is CRX (Homo sapiens, UniProt O43186 1-299). To be noted: protein: recombinant; tags: N-terminal GST; dsDNA, one strand shown. In a few lines:
as §1

Assay [10] deals with ETV1 (Homo sapiens, UniProt P50549 1-477). The conditions noted are these: protein: recombinant; tags: N-terminal GST; dsDNA, one strand shown. In a few lines: as §1
Assay [11] deals with T6, ERF (Homo sapiens, UniProt P50548 1-548).
T6 sequence: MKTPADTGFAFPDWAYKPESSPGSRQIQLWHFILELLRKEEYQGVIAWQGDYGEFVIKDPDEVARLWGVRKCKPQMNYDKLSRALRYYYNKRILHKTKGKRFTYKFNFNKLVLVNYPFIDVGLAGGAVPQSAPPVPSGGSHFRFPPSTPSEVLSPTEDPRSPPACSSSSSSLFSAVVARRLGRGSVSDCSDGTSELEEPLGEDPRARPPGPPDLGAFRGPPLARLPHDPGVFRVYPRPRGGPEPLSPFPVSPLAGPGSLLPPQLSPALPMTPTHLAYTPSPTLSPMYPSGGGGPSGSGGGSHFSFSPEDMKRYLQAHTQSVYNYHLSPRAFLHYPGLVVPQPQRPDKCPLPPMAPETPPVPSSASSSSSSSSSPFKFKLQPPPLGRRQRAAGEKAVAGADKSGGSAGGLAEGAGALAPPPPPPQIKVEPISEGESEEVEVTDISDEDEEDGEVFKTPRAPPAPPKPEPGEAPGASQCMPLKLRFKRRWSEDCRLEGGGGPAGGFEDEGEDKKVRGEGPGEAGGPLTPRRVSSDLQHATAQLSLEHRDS
The conditions noted are these: protein: recombinant; tags: N-terminal GST; dsDNA, one strand shown. Put shortly: as §1

In assay [12] the target is T7, ETV3L (Homo sapiens, UniProt Q6ZN32 1-361).
T7 sequence: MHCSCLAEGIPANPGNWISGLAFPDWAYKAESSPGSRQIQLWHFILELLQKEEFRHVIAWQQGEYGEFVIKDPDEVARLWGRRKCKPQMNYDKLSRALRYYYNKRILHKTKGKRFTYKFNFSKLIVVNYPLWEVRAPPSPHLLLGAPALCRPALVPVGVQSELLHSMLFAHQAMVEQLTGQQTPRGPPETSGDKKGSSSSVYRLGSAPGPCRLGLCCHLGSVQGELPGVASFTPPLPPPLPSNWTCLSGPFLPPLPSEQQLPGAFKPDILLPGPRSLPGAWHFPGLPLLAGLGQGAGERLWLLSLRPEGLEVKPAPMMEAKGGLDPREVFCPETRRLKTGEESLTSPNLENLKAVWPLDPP
The conditions noted are these: protein: recombinant; tags: N-terminal GST; dsDNA, one strand shown. Put shortly: as §1

Assay [13] deals with T8, ETS2 (Homo sapiens, UniProt P15036 1-469).
T8 sequence: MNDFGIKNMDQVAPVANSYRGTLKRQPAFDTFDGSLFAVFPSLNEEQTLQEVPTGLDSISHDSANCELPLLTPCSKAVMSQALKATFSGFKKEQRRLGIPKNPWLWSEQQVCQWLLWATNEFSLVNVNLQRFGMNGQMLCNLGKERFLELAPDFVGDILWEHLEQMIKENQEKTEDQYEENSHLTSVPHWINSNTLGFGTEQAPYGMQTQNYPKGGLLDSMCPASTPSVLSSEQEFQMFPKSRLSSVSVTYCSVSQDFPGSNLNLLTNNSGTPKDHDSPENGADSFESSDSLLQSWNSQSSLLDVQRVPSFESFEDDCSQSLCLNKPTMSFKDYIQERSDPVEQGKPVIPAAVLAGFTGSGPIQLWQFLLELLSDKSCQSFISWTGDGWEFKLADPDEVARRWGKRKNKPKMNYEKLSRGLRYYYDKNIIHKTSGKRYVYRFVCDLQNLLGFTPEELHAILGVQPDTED
The conditions noted are these: protein: recombinant; tags: N-terminal GST; dsDNA, one strand shown. In a few lines:
as §1

Assay [14] deals with T9, SPDEF (Homo sapiens, UniProt O95238 1-335).
T9 sequence: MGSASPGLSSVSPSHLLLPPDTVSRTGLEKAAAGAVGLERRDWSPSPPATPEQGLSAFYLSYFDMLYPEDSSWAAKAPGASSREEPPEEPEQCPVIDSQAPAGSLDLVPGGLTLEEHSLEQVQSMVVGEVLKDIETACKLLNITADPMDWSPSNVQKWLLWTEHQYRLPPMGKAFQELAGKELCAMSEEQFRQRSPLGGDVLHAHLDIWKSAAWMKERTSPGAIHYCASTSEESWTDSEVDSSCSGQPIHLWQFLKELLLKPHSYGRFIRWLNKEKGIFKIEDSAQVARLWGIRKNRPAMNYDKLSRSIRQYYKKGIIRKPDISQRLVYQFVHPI
To be noted: protein: recombinant; tags: N-terminal GST; dsDNA, one strand shown. In a few lines: as §1

Assay [15] has as its target T10, ETV7 (Homo sapiens, UniProt Q9Y603 1-341).
T10 sequence: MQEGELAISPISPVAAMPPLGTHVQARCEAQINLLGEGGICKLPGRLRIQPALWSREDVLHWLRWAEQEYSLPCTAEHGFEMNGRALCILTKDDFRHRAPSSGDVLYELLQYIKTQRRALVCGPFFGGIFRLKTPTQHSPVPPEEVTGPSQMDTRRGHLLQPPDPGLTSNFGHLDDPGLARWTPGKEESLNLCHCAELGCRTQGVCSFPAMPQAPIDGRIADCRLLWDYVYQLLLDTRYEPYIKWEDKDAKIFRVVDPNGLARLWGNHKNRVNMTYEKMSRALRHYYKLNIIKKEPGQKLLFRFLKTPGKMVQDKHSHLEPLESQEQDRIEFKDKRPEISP
To be noted: protein: recombinant; tags: N-terminal GST; dsDNA, one strand shown. Put shortly: as §1

The target in assay [16] is T11, ELF5 (Homo sapiens, UniProt Q9UKW6-2 1-255).
T11 sequence: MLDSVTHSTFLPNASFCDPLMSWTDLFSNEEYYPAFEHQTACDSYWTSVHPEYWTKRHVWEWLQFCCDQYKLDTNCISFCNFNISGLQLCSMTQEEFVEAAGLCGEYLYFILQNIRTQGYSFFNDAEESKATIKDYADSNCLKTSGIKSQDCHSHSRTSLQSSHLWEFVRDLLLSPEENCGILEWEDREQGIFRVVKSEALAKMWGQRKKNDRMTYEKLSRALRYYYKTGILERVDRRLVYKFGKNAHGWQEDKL
To be noted: protein: recombinant; tags: N-terminal GST; dsDNA, one strand shown. Put shortly:
as §1

Assay [17] has as its target T12, ETV3 (Homo sapiens, UniProt P41162-2 1-143).
T12 sequence: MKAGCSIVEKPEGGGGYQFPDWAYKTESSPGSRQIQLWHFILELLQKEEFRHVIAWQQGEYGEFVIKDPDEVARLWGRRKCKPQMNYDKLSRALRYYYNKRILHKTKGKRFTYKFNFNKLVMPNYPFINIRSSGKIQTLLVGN
To be noted: protein: recombinant; tags: N-terminal GST; dsDNA, one strand shown. In a few lines: as §1

The target in assay [18] is ETV6 (Homo sapiens, UniProt P41212 1-452). The conditions noted are these: protein: recombinant; tags: N-terminal GST; dsDNA, one strand shown. In a few lines:
as §1

Sequence of CRX (O43186 whole entry): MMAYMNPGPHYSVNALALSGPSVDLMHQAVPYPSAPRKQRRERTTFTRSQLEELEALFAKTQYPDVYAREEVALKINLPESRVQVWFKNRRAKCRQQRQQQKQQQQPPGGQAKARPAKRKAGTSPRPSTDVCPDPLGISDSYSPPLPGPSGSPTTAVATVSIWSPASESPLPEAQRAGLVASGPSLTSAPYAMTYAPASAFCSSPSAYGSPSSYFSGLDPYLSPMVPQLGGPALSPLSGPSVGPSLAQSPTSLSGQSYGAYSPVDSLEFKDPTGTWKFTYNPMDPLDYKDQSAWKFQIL
Sequence of ELF4 (Q99607 whole entry): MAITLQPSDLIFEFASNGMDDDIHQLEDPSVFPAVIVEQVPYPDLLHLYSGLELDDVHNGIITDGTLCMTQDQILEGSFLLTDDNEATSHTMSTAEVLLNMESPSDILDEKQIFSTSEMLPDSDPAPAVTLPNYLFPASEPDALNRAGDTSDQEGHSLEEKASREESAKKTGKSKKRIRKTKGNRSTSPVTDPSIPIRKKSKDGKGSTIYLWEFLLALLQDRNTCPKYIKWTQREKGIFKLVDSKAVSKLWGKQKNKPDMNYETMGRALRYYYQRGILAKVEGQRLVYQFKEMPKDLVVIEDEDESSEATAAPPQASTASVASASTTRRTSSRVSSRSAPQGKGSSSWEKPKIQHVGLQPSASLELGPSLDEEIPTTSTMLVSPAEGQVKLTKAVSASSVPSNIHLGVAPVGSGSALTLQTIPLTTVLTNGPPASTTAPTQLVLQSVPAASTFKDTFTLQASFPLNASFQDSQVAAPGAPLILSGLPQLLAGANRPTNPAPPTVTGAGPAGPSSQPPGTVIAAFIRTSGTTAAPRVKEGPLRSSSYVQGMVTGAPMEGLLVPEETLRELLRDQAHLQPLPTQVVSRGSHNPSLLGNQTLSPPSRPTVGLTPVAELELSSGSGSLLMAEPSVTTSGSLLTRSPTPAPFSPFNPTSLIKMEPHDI
Sequence of ETV5 (P41161 whole entry): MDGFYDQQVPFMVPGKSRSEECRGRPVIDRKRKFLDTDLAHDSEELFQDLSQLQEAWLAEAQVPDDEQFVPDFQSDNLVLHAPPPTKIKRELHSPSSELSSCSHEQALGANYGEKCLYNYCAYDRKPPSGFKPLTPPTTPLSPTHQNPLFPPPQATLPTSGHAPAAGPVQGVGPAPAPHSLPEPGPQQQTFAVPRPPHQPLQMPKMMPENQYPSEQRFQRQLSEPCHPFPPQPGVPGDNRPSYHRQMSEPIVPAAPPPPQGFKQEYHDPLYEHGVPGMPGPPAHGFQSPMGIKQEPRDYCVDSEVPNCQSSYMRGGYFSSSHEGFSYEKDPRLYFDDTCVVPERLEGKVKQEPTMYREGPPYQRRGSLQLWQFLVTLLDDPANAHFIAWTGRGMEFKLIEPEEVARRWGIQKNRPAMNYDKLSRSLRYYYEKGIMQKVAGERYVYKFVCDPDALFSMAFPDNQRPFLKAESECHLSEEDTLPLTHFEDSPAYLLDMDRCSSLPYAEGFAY
Sequence of ETV6 (P41212 whole entry): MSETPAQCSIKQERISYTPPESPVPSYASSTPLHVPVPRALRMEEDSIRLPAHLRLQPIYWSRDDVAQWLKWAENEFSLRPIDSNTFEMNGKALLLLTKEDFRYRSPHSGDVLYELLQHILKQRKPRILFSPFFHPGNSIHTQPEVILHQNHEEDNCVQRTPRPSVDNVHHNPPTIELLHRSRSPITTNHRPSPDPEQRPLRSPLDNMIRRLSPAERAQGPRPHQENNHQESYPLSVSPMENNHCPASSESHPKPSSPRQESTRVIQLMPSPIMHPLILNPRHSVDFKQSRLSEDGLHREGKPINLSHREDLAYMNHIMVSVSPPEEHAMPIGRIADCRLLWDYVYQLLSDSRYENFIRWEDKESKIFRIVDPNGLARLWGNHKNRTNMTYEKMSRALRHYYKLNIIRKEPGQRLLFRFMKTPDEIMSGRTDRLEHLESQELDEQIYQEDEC
Sequence of ETV1 (P50549 whole entry): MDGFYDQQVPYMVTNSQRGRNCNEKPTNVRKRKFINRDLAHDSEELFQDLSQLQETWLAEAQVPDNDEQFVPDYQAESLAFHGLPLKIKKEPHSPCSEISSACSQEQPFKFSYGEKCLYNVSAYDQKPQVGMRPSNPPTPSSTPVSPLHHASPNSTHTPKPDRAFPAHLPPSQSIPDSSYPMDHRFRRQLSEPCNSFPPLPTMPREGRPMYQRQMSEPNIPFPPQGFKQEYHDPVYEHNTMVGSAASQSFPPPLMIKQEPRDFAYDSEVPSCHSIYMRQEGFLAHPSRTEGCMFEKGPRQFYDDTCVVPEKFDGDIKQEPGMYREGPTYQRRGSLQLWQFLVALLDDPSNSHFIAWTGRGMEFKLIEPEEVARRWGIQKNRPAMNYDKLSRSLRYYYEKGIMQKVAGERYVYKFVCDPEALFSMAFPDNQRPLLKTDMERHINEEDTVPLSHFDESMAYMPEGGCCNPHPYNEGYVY
Sequence of HSF1 (Q00613 whole entry): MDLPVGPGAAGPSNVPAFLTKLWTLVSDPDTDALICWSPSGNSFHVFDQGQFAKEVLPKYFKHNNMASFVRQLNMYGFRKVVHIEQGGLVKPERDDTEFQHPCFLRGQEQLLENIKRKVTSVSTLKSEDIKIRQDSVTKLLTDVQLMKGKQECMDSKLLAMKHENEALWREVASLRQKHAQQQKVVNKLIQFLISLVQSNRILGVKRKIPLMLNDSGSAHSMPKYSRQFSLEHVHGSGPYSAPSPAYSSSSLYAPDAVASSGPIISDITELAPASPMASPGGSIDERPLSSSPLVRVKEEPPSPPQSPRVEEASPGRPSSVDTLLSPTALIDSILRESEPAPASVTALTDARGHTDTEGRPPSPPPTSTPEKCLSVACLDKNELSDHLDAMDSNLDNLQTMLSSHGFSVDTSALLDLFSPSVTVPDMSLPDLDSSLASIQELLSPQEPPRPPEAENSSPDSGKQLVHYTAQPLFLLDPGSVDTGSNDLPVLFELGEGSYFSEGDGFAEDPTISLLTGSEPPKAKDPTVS

With CAATTT, the binding signal was 1.5 fold enrichment (6-mer frequency, TF over GST control) in [1]; 1.29 fold enrichment (6-mer frequency, TF over GST control) in assay [2]; 1.15 fold enrichment (6-mer frequency, TF over GST control) in assay [3]; 1.26 fold enrichment (6-mer frequency, TF over GST control) in assay [4]; 1.35 fold enrichment (6-mer frequency, TF over GST control) in [5]; 1.31 fold enrichment (6-mer frequency, TF over GST control) in assay [6]. For the same sequence, the binding signal in assay [7] is 1.44 fold enrichment (6-mer frequency, TF over GST control); in [8] it was 1.53 fold enrichment (6-mer frequency, TF over GST control); in assay [9] it was 1.07 fold enrichment (6-mer frequency, TF over GST control); in [10] it was 1.35 fold enrichment (6-mer frequency, TF over GST control); in assay [11], 1.36 fold enrichment (6-mer frequency, TF over GST control); in assay [12], 1.33 fold enrichment (6-mer frequency, TF over GST control). Also, the binding signal in [13] is 1.28 fold enrichment (6-mer frequency, TF over GST control); in assay [14], 1.21 fold enrichment (6-mer frequency, TF over GST control); in assay [15], 1.31 fold enrichment (6-mer frequency, TF over GST control); in [16], 1.29 fold enrichment (6-mer frequency, TF over GST control); in [17], 1.43 fold enrichment (6-mer frequency, TF over GST control); in [18], 1.32 fold enrichment (6-mer frequency, TF over GST control).
